# Only a selection was taken, and hits are over-represented in it overall.
# IDE exosite FP: exo-site inhibitors of human insulin-degrading enzyme | z-score at 20 µM | purified IDE, FL-6b probe fluorescence polarization; hits give low values | 6.3% of 17,000 active;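 active means z-score of -3 or lower, meaning strong loss of probe binding signal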;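 further: His-tagged human IDE residues 42-1019 made in E. coli with 30 nM FL-6b probe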
# * = called active by the depositor.
SMILES,IDE exosite FP
CCC(=O)N1CC(=O)N2[C@H](CO)[C@@H](c3ccc(-c4ccccc4C)cc3)[C@H]2C1,-4*
COc1cccc(S(=O)(=O)N2CCCCN3[C@H](CO)[C@H](c4ccc(-c5cccnc5)cc4)[C@H]3C2)c1,1.1
N#Cc1ccc(-c2ccc(C3[C@@H]4CN(C(=O)c5ccncc5)C[C@H]3N4)cc2)cc1 (stereo not given in full),-0.56
O=S(=O)(c1ccc(F)cc1)N1CCCCN2[C@H](C1)[C@H](c1ccc(-c3ccccc3)cc1)[C@@H]2CO,0.078
CO[C@H](CN(C)S(=O)(=O)c1cn(C)cn1)[C@H](C)CN(C(=O)Nc1ccc(C(F)(F)F)cc1)[C@H](C)CO,-0.42
OC[C@@H]1[C@H](c2ccc(Br)cc2)[C@H]2CN(Cc3ccccn3)CCCCN12,0.72
CC(C)C#Cc1ccc([C@H]2[C@@H](CO)N3CCCCN(C(=O)NC(C)C)C[C@H]23)cc1,-1.8
CC(=O)N1CCCCN2[C@@H](CO)[C@H](c3ccc(-c4ccccc4)cc3)[C@@H]2C1,-0.87
CCC(=O)N1CCCCN2[C@H](CO)[C@@H](c3ccc(C#Cc4ccccc4F)cc3)[C@H]2C1,1.8
CC(=O)NC[C@H]1[C@H](c2ccc(-c3cccnc3)cc2)[C@H](CO)N1C(=O)C1CCC1,3.5
O=C(C[C@@H]1CC[C@H]2[C@@H](COC[C@H](O)CN2C(=O)c2ccncc2)O1)NCc1cc(F)cc(F)c1,0.61
CCS(=O)(=O)N1CC(=O)N2[C@H](CO)[C@@H](c3ccc(C#CCC(C)C)cc3)[C@H]2C1,1.8
O=S(=O)(c1ccc(F)cc1)N1CCCCN2[C@H](CO)[C@H](c3ccc(-c4ccccc4)cc3)[C@@H]2C1,-0.26
CN1CCN(C(=O)C[C@H]2CC[C@@H]3[C@@H](COc4ccc(NC(=O)c5cccs5)cc4C(=O)N3C)O2)CC1,-0.24
CC(C)CC#Cc1ccc([C@@H]2[C@@H](CO)N3C(=O)CN(C(=O)Nc4ccc(F)cc4)C[C@@H]23)cc1,0.64
CS(=O)(=O)N1CC(=O)N2[C@H](CO)[C@@H](c3ccc(C#Cc4cccc(F)c4)cc3)[C@@H]2C1,1.5
COc1cccc(C#Cc2ccc([C@H]3[C@@H](CO)N4C(=O)CN(C(=O)c5ccncc5)C[C@@H]34)cc2)c1,-7.3*
C[C@@H]1CN([C@H](C)CO)C(=O)c2cc(NC(=O)Nc3cccc4ccccc34)ccc2O[C@@H](C)CCCCO[C@H]1CN(C)S(=O)(=O)c1cn(C)cn1,-1.4
O=C(CN1CCOCC1)N1CCCCN2[C@H](CO)[C@@H](c3ccc(/C=C/c4ccccc4)cc3)[C@H]2C1,-9.3*
CCC(=O)N1CC[C@@H]2[C@H](CO)Nc3ccc(C#Cc4ccccc4F)cc3[C@@H]21,1.4
C/C=C/c1ccc([C@H]2[C@@H](CO)N3C(=O)CN(Cc4ccc(C(=O)OC)cc4)C[C@H]23)cc1,2.7
CCCNC(=O)C[C@@H]1CC[C@@H]2[C@H](COC[C@@H](O)CN2C(=O)c2ccc(F)cc2)O1,0.073
CCS(=O)(=O)NCC[C@H]1CC[C@H](NC(=O)Nc2cc(Cl)cc(Cl)c2)[C@H](CO)O1,-0.021
O=S(=O)(c1cccs1)N1CCCCN2[C@H](C1)[C@H](c1ccc(/C=C/c3ccccc3)cc1)[C@@H]2CO,-0.7
CCCC#Cc1ccc([C@@H]2[C@H](CO)N3CCCCN(S(C)(=O)=O)C[C@@H]23)cc1,-1.6
SMILES,IDE exosite FP
O=C(C[C@@H]1CC[C@H]2[C@@H](COC[C@@H](O)CN2C(=O)c2cccnc2)O1)NCC1CC1,0.65
N#C[C@@H]1[C@@H](c2ccccc2-c2ccccc2)[C@H](CO)N1C(=O)Cc1ccncc1,-1.8
COc1cccc(-c2ccc([C@@H]3[C@H]4CN(C(=O)C5CC5)CC(=O)N4[C@H]3CO)cc2)c1,-11*
O=C(Nc1cccc(F)c1)N1CC(=O)N2[C@H](C1)[C@@H](c1ccc(-c3cccc(F)c3)cc1)[C@@H]2CO,-1.3
CC(=O)N1CCCCN2[C@H](CO)[C@@H](c3ccc(-c4cccc(C)c4)cc3)[C@H]2C1,-5.7*
COc1ccc(S(=O)(=O)Nc2ccc3c(c2)C(=O)N([C@H](C)CO)C[C@H](C)[C@H](CN(C)S(=O)(=O)c2ccc(Cl)cc2)OCCCC[C@H](C)O3)cc1,-0.017
COc1ccccc1C#Cc1ccc([C@H]2[C@@H](CO)N(C(=O)C3CCCCC3)[C@H]2C#N)cc1,-5.1*
COc1cccc(CNC(=O)C[C@@H]2CC[C@@H]3[C@@H](COc4ccc(NS(=O)(=O)c5ccccc5F)cc4C(=O)N3C)O2)c1,-0.98
CS(=O)(=O)N1CCCCN2[C@@H](CO)[C@H](c3ccc(C#Cc4ccccn4)cc3)[C@@H]2C1,-3.9*
CC[C@H]1C/C=C\C[C@H](C(C)C)NC(=O)CCC(=O)N1,-0.16
CC(=O)N1CC(=O)N2[C@H](C1)[C@H](c1ccc(C#CC(C)C)cc1)[C@@H]2CO,0.56
Cn1cnc(S(=O)(=O)N2CCCCN3[C@H](CO)[C@@H](c4ccc(-c5ccccc5)cc4)[C@H]3C2)c1,1.3
C/C=C/c1ccc([C@@H]2[C@H](C#N)N(c3nc(CC)cs3)[C@H]2CO)cc1,0.95
COc1ccccc1C#Cc1ccc([C@@H]2[C@@H](CO)N(C(=O)C3CCC3)[C@H]2C#N)cc1,-4.2*

# Source: PubChem
